# Data as given in PubChem BioAssay AID1851 (National Center for Advancing Translational Sciences (NCATS), 2009).
# Several values for one entry are separate records, joined by “and”; a condition that tells them apart may be missing. Equal values may be shown once. In all, about 16,000 compounds went through this assay and about 5,800 (36%) were called active. Another 23% or so got no clear call; they are omitted. The call rests on the fitted dose curve; in most records, active means well fitted curve in the direction sought with a large enough effect; inconclusive means small, poorly fitted or top-dose-only effect, or effect the other way; inactive means no such curve, though single readings can be large or run the other way. Some of the results follow. A structure can be active in one record and inactive in another.
# Target: Cytochrome P450 2C19 (Homo sapiens) (UniProt P33261)
# Sequence (P33261 whole entry, looked up): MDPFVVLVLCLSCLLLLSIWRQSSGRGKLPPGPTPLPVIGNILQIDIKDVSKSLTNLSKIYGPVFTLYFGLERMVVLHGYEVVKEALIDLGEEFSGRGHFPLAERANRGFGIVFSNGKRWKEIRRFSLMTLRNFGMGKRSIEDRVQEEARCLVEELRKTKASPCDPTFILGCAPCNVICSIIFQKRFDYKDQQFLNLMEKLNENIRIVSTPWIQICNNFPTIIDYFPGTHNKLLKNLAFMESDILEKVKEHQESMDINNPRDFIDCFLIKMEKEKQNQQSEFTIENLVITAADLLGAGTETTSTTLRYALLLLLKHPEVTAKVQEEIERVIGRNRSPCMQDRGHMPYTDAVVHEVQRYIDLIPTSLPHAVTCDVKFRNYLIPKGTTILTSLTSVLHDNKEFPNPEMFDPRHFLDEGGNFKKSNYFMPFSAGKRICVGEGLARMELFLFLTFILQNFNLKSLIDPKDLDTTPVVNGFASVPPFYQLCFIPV
# Assay: Cytochrome panel assay with activity outcomes
# Settings: recombinant CYP, pro-luciferin dealkylation, luminescence, p450-cyp2c19; series mostly up to 57.1 µM; activity, negative = inhibition: at the top concentration
# On the % scale 0 is the no-effect control and ±100 the full control effect.
SMILES,"activity, negative = inhibition",AC50
CN(C)CCNC(=O)c1cc(Br)ccc1Cl,-28.6% (inactive),–
CCOC(=O)N1CCN(c2nc(-c3cccs3)cc(C(F)(F)F)n2)CC1,–,3.98 µM (active)
C/C(CCN1CCc2nc(-c3ccccc3)c(-c3ccccc3)cc2C1)=N\OC[C@@H](C)[C@H](OCc1ccccc1)C(C)C,–,1.58 µM (active)
CC(=O)N1CCN(S(=O)(=O)c2ccccc2)C1c1ccccc1 (stereo not given),–,11.2 µM (active)
COc1ccccc1CCn1c(=O)c(-c2ccc(Cl)cc2)nc2cncnc21,–,0.398 µM (active)
COc1ccc(C2CC(=O)CC(=O)C2n2cncn2)cc1 (stereo not given),-14.6% (inactive),–
COc1ncc2ncc(=O)n(Cc3cccs3)c2n1,-42% (inactive),–
CN(Cc1ccco1)c1nc(-c2ccccc2C(F)(F)F)nc2ccccc12,–,7.94 µM (active)
COc1cc(C2C(C#N)=C(N)N(c3sc4c(c3C#N)CCCC4)C3=C2C(=O)CC(C)(C)C3)cc(OC)c1OC (stereo not given),–,10 µM (active)
O=C(O)C[C@H]1OCC=C2C[N@@+]3([O-])CC[C@]45c6ccccc6N[C@@H]4[C@@H]1[C@H]2C[C@H]53,13.9% [at 11.4 µM] (inactive),–
CCCCSc1ccc2nc(-c3ccc(C#N)cc3)cn2c1,–,4.47 µM (active)
O=C(COC(=O)c1ccccc1Nc1cccc(C(F)(F)F)c1)NCc1ccco1,–,2 µM (active)
O=C(C/C=N/OCc1ccc(Cl)cc1Cl)c1ccc(Cl)cc1,–,0.794 µM (active)
COC(=O)N1CCC2(CC1)CN(c1ccccn1)C2,-43.9% (inactive),–
O=C(O)c1c2c(c(O)c3c1CN(C1CCCCC1)CO3)OCN(C1CCCCC1)C2,22.2% [at 11.4 µM] (inactive),–
CN1CCN(c2nc(-c3ccccc3C(F)(F)F)nc3ccccc23)CC1,-31.9% (inactive),–
Cc1cc2nc(C3CCCN(C(=O)NCc4ccccc4)C3)[nH]c2cc1C (stereo not given),–,20 µM (active)
CC(C)Cn1c(-c2nn(C)cc2Cl)n[nH]c1=S,–,15.8 µM (active)
COc1ccc(/C=C(/C#N)C(=O)Nc2cc(C)ccc2C)cc1C(=O)O,-1.9% (inactive),–
O=c1onc2n1-c1cc(Br)ccc1OC2,5.02% (inactive),–
O=C(NC1CCN(Cc2ccccc2)CC1)c1ccc(I)cc1,–,15.8 µM (active)
CCc1ccc(C(=O)N2CCC(c3nc4ccccc4s3)CC2)cc1,–,14.1 µM (active)
COC(=O)c1cccc(NC(=O)CCCOc2ccccc2)c1,–,2.24 µM (active)
O=C(O)[C@H](/C=C\c1ccccc1)c1ccccc1,-22.1% [at 11.4 µM] (inactive),–

SMILES,"activity, negative = inhibition",AC50
OCCSCc1cc(Cl)cc(Cl)c1O,-25.3% [at 11.4 µM] (inactive),–
CC(C)(C)OC(=O)[C@H]([C@@H]1N[C@@H](C(=O)O)C(C)(C)S1)N1C(=O)c2ccccc2C1=O,36.7% [at 11.4 µM] (inactive),–
COCCn1c(=O)c(C)nc2cnc(N(C)C)nc21,-29.1% (inactive),–
O=C(Nc1ccccc1N1CCN(C(=O)c2ccccc2)CC1)c1cc(Br)ccc1Cl,–,3.16 µM (active)
CCOC(=O)c1ccc(Nc2nc(-c3cccnc3)nc3ccccc23)cc1,–,3.55 µM (active)
COC(=O)c1scc(C)c1NC(=O)Cc1ccccc1,–,15.8 µM (active)
Cc1ccc(-n2nnnc2C(=Cc2ccc(N(C)C)cc2)c2nnnn2-c2ccc(C)cc2)cc1,–,1.26 µM (active)
CC(C)[C@@H](OCc1ccccc1)[C@H](C)/C=N\O[C@@H](C)c1cn([C@H](CO)Cc2ccccc2)nn1,-16.9% [at 11.4 µM] (inactive) and -29.7% [at 11.4 µM] (inactive),–
COc1ccc(-n2c(=O)c(-c3cccs3)nc3cnc(Nc4cccc(OC)c4)nc32)cc1,-16.8% (inactive),–
Cc1c(C)n(C)c2ccc(C(=O)Nc3cccc4ccccc34)cc12,–,3.55 µM (active)
N#Cc1cccc(-c2nccc(NCc3ccccc3)n2)c1,–,10 µM (active)
O=C(Nc1cc2c(oc1=O)CCCC2=O)c1ccc(Cl)cc1,–,22.4 µM (active)
CCCCNN,-44.3% [at 11.4 µM] (inactive),–
Cn1cc(-c2nc3cncnc3n(Cc3ccccc3Cl)c2=O)c2ccccc21,1.7% (inactive),–
CC(C)=C1C(=O)NN(c2ccc(F)c(Cl)c2)C1=O,-21.5% (inactive),–
Cc1nc([N+](=O)[O-])c(N2CCN(C)CC2)n1Cc1ccccc1,-21% (inactive),–
COc1ccc2ccccc2c1/C=C\C(=O)c1ccccc1,–,0.316 µM (active)
O=C(c1cccc(F)c1)N1CCC2(CC1)CN(c1ccc(-c3ccccc3)cc1)C2,-6.52% (inactive),–
O=C(N/N=C/c1cccc(OCc2ccccc2)c1)c1cccs1,–,5.01 µM (active)
CC(C)c1ccc(N2C(=O)CC(Sc3nc4ccccc4o3)C2=O)cc1 (stereo not given),–,1.78 µM (active)
Cc1ccccc1OC1C(=O)N(Cc2ccc3c(c2)OCO3)C1c1sccc1C (stereo not given),–,1.12 µM (active)
C[C@@H](C(=O)Nc1ccc2ccccc2c1)[C@@H]1C[C@@]1(C)[C@@H](NS(=O)(=O)c1ccc(-c2ccccc2)cc1)c1ccccc1,5.27% (inactive),–
CCCNC(=O)N1N=C(c2ccc(N)cc2)c2cc3c(cc2[C@H]1C)OCO3,-37.3% (inactive),–
Cc1ccc(NC(=S)Nc2ccc(Br)cc2)cc1,–,0.562 µM (active)

SMILES,"activity, negative = inhibition",AC50
CCc1nnc(NC(=O)CCC(=O)NCc2ccccc2OC)s1,13.2% (inactive),–
CN(CCc1ccccn1)c1ccc2c(c1)C(=O)c1ccccc1-2,–,2.51 µM (active)
COC(=O)[C@]1(C)CCC(c2ccc(C)cc2)=C(CC(=O)O)C1,11.9% [at 11.4 µM] (inactive),–
COc1ccc(O)c(/C=N/NC(=O)CSc2nnc(C)n2-c2ccccc2)c1,-22.6% (inactive),–
O=C(CN1CCN(Cc2ccccc2)CC1)N1CCCc2c1c(=O)oc1ccc(O)cc21,–,3.55 µM (active)
c1cncc(CNCc2cccnc2)c1,5.45% [at 11.4 µM] (inactive),–
Cc1cccc(NC(=S)NC(=O)CCc2ccccc2)c1,–,5.62 µM (active)
COc1ccc(OCc2nnc(SCC(=O)N3c4ccccc4Sc4ccc(Cl)cc43)o2)cc1,–,6.31 µM (active)
Cc1nc(-c2cccnc2)sc1C(=O)Nc1ccc(Cl)cc1,–,11.2 µM (active)
CCn1c(=O)[nH]c2ccccc2c1=O,-2.61% (inactive),–
CC(C)CNC(=O)CCCc1c[nH]c2ccccc12,–,2.24 µM (active)
CCN1C(=O)CC(N2CCN(CC(=O)NC(C)C)CC2)C1=O (stereo not given),-9.22% (inactive),–
Cn1cc(-c2nc3cncnc3n(C3CC3)c2=O)c2ccccc21,-6.89% (inactive),–
Cc1ccc(C(=O)NCCCN2CCOCC2)cc1N1CCCC1=O,-14.7% (inactive),–
OCCNc1nc(SCc2ccccc2)nc2sc3c(c12)CCC3,–,2.82 µM (active)
O=C(NCCc1c[nH]c2ccccc12)[C@H]1C[C@@H]1[C@H](NP(=O)(c1ccccc1)c1ccccc1)c1ccccc1,–,1.26 µM (active)
O=C(O)Cn1c(-c2ccccc2)nc2ccccc21,-3.11% (inactive),–
CCOC(=O)c1c(N2C(=O)Nc3cc(Cl)c(Cl)cc3N2O)sc2c1CCCCC2,-110% (inactive),–
CSC(=N)N,–,inactive and 631 nM (active)
Cc1noc(C)c1C(=O)N1CCC2(CC1)CN(c1ncccn1)C2,-18.2% (inactive),–
CNC(=O)c1ccc(-c2sc3nc(N4CCOCC4)c4c(c3c2N)CC(C)(C)OC4)o1,–,11.2 µM (active)
OCCN1CCN(CC/C=C2\c3ccccc3Sc3ccc(C(F)(F)F)cc32)CC1,-2.39% [at 25.6 µM] (inactive),–
CCC(=O)O[C@@]1(C(=O)CCl)[C@@H](C)C[C@@H]2[C@H]3CCC4=CC(=O)C=C[C@@]4(C)[C@]3(F)[C@@H](O)C[C@@]21C,-27.9% [at 25.6 µM] (inactive),–
O=C(OCC(=O)c1cccs1)c1cccc(C(=O)OCC(=O)c2cccs2)n1,–,17.8 µM (active)

SMILES,"activity, negative = inhibition",AC50
Cc1cc(NC(=O)c2c(F)cccc2F)n(-c2nc3ccccc3[nH]2)n1,–,11.2 µM (active)
O=C(Nc1ccccc1)/C(=C\c1ccncc1)NC(=O)c1ccccc1,–,0.126 µM (active)
c1csc(CNc2cc(-c3ccoc3)ncn2)c1,–,10 µM (active)
CCN(CC)CCOC(=O)C1(c2ccc([N+](=O)[O-])cc2)CCCC1,-32.9% (inactive),–
COc1cc(OC)c(OC)cc1C=NCC1(c2ccccc2)CCCC1,-3.79% (inactive),–
O=S(=O)(c1cnccc1N1CCN(CCO)CC1)N1CCCC1,33.1% [at 11.4 µM] (inactive),–
C[C@H](O)[C@H](O)[C@@H]1CNc2nc(N)[nH]c(=O)c2N1,26.5% (inactive),–
CCN(C1CCCCC1)S(=O)(=O)c1ccc(S(=O)(=O)NCc2ccncc2)cc1,–,1.58 µM (active)
c1ccc(/C(=N/Nc2nc3ccccc3s2)c2ccccn2)cc1,-42.9% [at 11.4 µM] (inactive),–
Nc1nc(Sc2ccc([N+](=O)[O-])c3nonc23)c2[nH]cnc2n1,–,1.58 µM (active)
COCCNC(=O)c1onc(CSc2cccc(Cl)c2)c1C(=O)O,–,inactive
CCc1cc2cc(C)c(C)cc2nc1SCC(=O)NNC(=O)c1ccco1,1.63% (inactive),–
O=C(Cc1ccc2c(c1)CCCC2)Nc1ccccc1Br,–,3.55 µM (active)
Cc1nnc(-c2cnn(-c3ccccc3)c2N)n1Cc1ccccc1,-12.1% (inactive),–
CCOc1ccc(/C(O)=C2/C(=O)C(=O)N(CCOCCO)C2c2cccnc2)cc1 (stereo not given),-4.48% (inactive),–
COc1cc(/C=N/NC(=O)c2cccs2)ccc1OCc1ccccc1,–,1.41 µM (active)
Cc1nn2c(C)nc3sc4c(c3c2nc1=O)CC(C)(C)OC4,-20.1% (inactive),–
Cc1nn(C)c(Cl)c1S(=O)(=O)N[C@@H](c1ccccc1)[C@]1(C)C[C@H]1[C@@H](C)C(=O)Nc1ccc2ccccc2c1,-25.4% (inactive),–
Cc1ccc(OCC(=O)Nn2cnc3ccccc32)cc1,–,20 µM (active)
CCCCNC(=O)[C@@H]1Cc2ccccc2N1C(=O)[C@H](N)CC,6.24% (inactive),–
O=C(O)/C(=C/c1c(C(=O)O)[nH]c2cc(Cl)cc(Cl)c12)c1ccccc1,-13.2% (inactive),–
COc1ccccc1CNc1ccnc(-c2ccc3c(c2)OCO3)n1,–,3.16 µM (active)
O=[N+]([O-])c1ccc(CSc2ncnc3c2ncn3[C@@H]2O[C@@H](CO)[C@@H](O)[C@H]2O)cc1,33.6% (inactive),–
